# Most compounds without a hit are left out; they make up all but 4.6% or so of the library.
# D1 PAM: Potentiators of Human D1 Dopamine Receptor: qHTS. HEK293 TREx D1 cells, calcium flux, dopamine EC20 potentiation. 0.036% of 360,000 active. potentiation, % at 10 µM. AID 504651, 2011. D(1A) dopamine receptor (Homo sapiens), P21728; in the data active = potentiation above about 30%; note: 0% is about no effect
# TRHR ag: qHTS for Small Molecule Agonists and Allosteric Enhancers of Human TRH Receptor: Primary Screen for Agonists; TRHR cells, calcium flux fluo-8, FDSS agonist mode; activation, % at 2 µM; 0.18% of 360,000 active; note: 0% is about no effect
# Target sequence (P34981 whole entry, looked up): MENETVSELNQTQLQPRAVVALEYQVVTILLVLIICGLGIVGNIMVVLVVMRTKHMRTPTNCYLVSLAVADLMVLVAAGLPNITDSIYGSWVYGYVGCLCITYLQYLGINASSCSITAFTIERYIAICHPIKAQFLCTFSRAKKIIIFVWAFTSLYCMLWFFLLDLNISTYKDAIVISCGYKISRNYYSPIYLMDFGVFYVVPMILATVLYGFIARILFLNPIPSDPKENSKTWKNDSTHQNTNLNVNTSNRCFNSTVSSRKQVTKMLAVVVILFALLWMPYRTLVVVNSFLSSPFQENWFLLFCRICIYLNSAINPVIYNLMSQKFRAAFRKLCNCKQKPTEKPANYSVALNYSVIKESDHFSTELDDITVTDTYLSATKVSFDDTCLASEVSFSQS
#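 Fluo-8-loaded TRHR cells; 10 s baseline, compound added, kinetic Ca2+ fluorescence read 1/s, agonist mode.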
# D1 antag: Antagonist of Human D 1 Dopamine Receptor: qHTS; activity change, negative = inhibition, % at 10 µM; AID 504652, 2011; 3.2% of 360,000 active; HEK293 TREx D1 cells, calcium flux, dopamine EC80; active compounds read low; D(1A) dopamine receptor (Homo sapiens), P21728; in the data active = activity change below about -30%; note: % is set by controls: 0 for no effect and ±100 for the full control effect
#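 Inducible Hek293 Trex D1 cells (tetracycline, overnight, 30 C). Calcium dye 30–90 min RT. Antagonist mode: EC80 dopamine added after 180 s compound read.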
# D1 agonist: Allosteric Agonists of the Human D1 Dopamine Receptor: qHTS; activation, % at 2 µM; 1% of 360,000 active; HEK293 T-REx D1 cells, calcium flux, agonist mode; D(1A) dopamine receptor (Homo sapiens), P21728; note: 0% is about no effect
#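 Agonism was scored from calcium flux recorded over 180 s (1 read/s) after pintool compound addition, following a 10-cycle baseline. Cells were inducible force-coupled HEK293 TREx D1, plated overnight at 30 C and loaded with no-wash calcium dye.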
# TRHR PAM: qHTS for Small Molecule Agonists and Allosteric Enhancers of Human TRH Receptor: Primary Screen for Enhancers | Thyrotropin-releasing hormone receptor (Homo sapiens), P34981 | enhancement, % at 2 µM | 0.66% of 360,000 active | TRHR cells, fluo-8 calcium fluorescence, EC20 TRH enhancement; in the data active = enhancement above about 30%; note: 0% is about no effect
#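 Enhancer read-out: after compound pinning and an initial kinetic agonist-mode read, an EC20 of TRH (10 nM final) was injected and fluo-8 calcium signal (Ex 480/Em 530) followed at 1 s/cycle for 100 cycles in TRHR-expressing cells.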
# * marks the source's active call; other numbers are inactive results; . = not tested or not shown; ! = not confirmed by another sample. Cut-off read from the data, not from the text of the source, unless noted: active = activation above about 30%; inactive = the rest.
SMILES,D1 PAM,TRHR ag,D1 antag,D1 agonist,TRHR PAM
Cc1ccccc1NC(=O)c1cccc(S(=O)(=O)Nc2cccc(C(=O)O)c2)c1,2,0,-31*,-3,-4
COc1ccccc1N1CCN(S(=O)(=O)c2ccc3c(c2)n(C)c(=O)n3C)CC1,-4,-2,-47*,2,-4
COc1ccc(C(=O)NC2CC3CCCC(C2)N3Cc2ccccc2)cc1 (stereo not given),-12,0,-49*,2,4
Cc1ccc(-c2noc(CCC(=O)N(C)c3ccccc3F)n2)cc1,-2,-1,7,9,3
Cc1ccc(N2CC(NC(=O)C3CC3)CC2=O)cc1C (stereo not given),4,0,.,-4,-1
COc1ccc(CC(=O)NCc2nc3cccnc3n2Cc2ccc(C)cc2)cc1OC,-3,0,8,0,2
CCC(C)C(NC(=O)c1ccccc1NC(=O)c1ccco1)C(=O)NNC(=O)c1ccc(OC)cc1 (stereo not given),-7,-1,-63*,-1,-21
Cc1ccc(CN(Cc2ccco2)S(=O)(=O)c2ccc(S(=O)(=O)NCC3CCCO3)cc2)cc1 (stereo not given),-4,0,-36*,23,-1
Cc1csc(SCc2nnc(-c3ccccc3Br)o2)n1,4,0,23,4,-7
CCOc1ccc(NC(=O)c2cc3cc(C)ccc3n2C)cc1,2,1,-56*,-1,-1
COc1ccccc1CCn1cc(C#N)c(=O)[nH]c1=O,-1,0,4,2,8
CCOc1ccccc1NC(=O)Cn1c(=O)n(Cc2ccccc2)c(=O)c2c(C)c(C)sc21,1,1,3,2,-3
CS(=O)(=O)N1CCc2cc(S(=O)(=O)NCc3ccccc3Cl)ccc21,-6,1,-101*,1,4
CCCN1C(=O)/C(=C\C=C2/C=CN(CC)c3ccccc32)SC1=S,-1,0,2,1,2
CC(=O)Nc1ccc(S(=O)(=O)Nc2cccc(-c3ccc4nncn4n3)c2)cc1,3,0,2,1,-2
CC1CC(=O)N(c2ccc(C(C)C)cc2)C(=O)C1,-5,1,-32*,6,8
COc1cc(CCC(=O)N2CCN(c3ccc([N+](=O)[O-])cc3)CC2)cc(OC)c1OC,-1,-1,6,2,-5
COc1ccc(C(=O)c2oc3ccccc3c2NC(=O)c2nc(SC)ncc2Cl)cc1Cl,-1,0,7,3,-4
Cc1cc(C)n(CCc2nc3c4ccccc4nc(SCc4ccc(Cl)cc4)n3n2)n1,10,0,3,1,-5
Cc1cc(Oc2ccc(=O)n(C)n2)nc(SCC(N)=O)n1,-7,0,25,4,-3
O=C(/C=C/c1ccc(Cl)cc1Cl)NC(=S)Nc1ccc(CN2CCOCC2)cc1,-2,-1,-5,2,3
COc1ccc(C)cc1NC(=O)C1CCN(S(=O)(=O)Cc2ccccc2)CC1,3,0,-47*,0,4
O=C(COc1ccccc1F)Nc1ccc(Cl)c(-c2nc3ccccc3[nH]2)c1,-1,-1,-6,-1,3
Cc1cc(C)c(NC(=O)CN2C(=O)c3cccnc3Oc3ccc(C)cc32)c(C)c1,8,-1,24,-1,-3
CCOC(=O)Cc1ccc(NC(=O)NCc2c(-n3cccc3)sc3c2CCCC3)cc1,0,-1,-7,0,2
SMILES,D1 PAM,TRHR ag,D1 antag,D1 agonist,TRHR PAM
CCOCCCNC(=O)Cn1nc(CC)n2c(cc3c(OC)cccc32)c1=O,-5,0,-30*,1,4
CCOC(=O)NC1c2ccccc2Oc2ccccc21,-2,-1,-33*,0,-1
Cc1cc(C)c2c(c1)c(C)cc1nnc(SCC(=O)c3ccccc3)n12,0,0,10,-1,1
COc1cccc(C(=O)Nc2ccccc2OCc2cc(=O)n3cc(C)ccc3n2)c1,-1,0,4,-2,-1
O=C(NCCN1CCN(Cc2ccccc2)CC1)Nc1cc(Cl)cc(Cl)c1,0,2,2,30*,4
C#CCOc1c(Cl)cc(/C=N/O)cc1OC,-1,-1,-62*,0,1
Cc1ccc(NC(=O)CCN2C(=O)NC3(CCCC3)C2=O)c(C)c1,-14,-1,-34*,2,-6
CC(=O)c1ccc(N2CCN(C(=S)Nc3cccc(Cl)c3)CC2)cc1,0,0,-37*,4,-6
COC(=O)c1ccc(-n2cncn2)c([N+](=O)[O-])c1,-2,0,17,3,37*
Cc1ccc(CNc2ncnc3onc(-c4ccc(F)cc4)c23)cc1,-5,-1,-24,32*,3
CC1=Nc2ccccc2/C1=C/c1nc(-c2ccc(C)s2)oc1O,-4,17,-18,73*,-8
O=C(Nc1ncccc1Cl)C1COc2ccccc2O1 (stereo not given),-7,0,9,47*,-4
Cc1ccc(CNC(=O)c2cnc(N3CCCC3)nc2C)cc1,0,0,8,3,-5
CCOC(=O)c1ccc(NC(=O)c2oc3c(c2C)-c2nn(Cc4ccccc4Cl)cc2CC3)cc1,1,0,0,3,-6
Cc1cccc(N2CCN(C(=O)C3CCN(S(=O)(=O)c4cccs4)CC3)CC2)c1C,-2,-2,-34*,-3,-13
Cc1ccc(C(C)C)c(OCC(=O)OCc2c(C)noc2C)c1,-5,0,-3,2,-21
CC(C(=O)NC(C)(C)C)N1C(=O)c2cccc3cccc(c23)C1=O (stereo not given),-4,-1,-71*,1,-22
CCC(C)NC(=O)CNC(=O)c1nn(-c2ccc(OC)cc2)c(=O)c2ccccc12 (stereo not given),-5,0,-7,0,8
C=CCNC(=O)COC(=O)c1ccc(Cl)c(S(N)(=O)=O)c1,-15,0,-37*,3,4
NC(=O)C1CCN(c2nc(C3CC3)nc3c2nnn3Cc2ccccc2)CC1,6,-1,22,0,30*
CCC(Oc1ccccc1F)C(=O)Nc1c(C(=O)c2ccccc2)oc2ccccc12 (stereo not given),-1,1,7,17,-10
Cc1cc(C)c2oc(-c3cccc(NC(=O)c4ccco4)c3)nc2c1,1,1,-46*,3,-9
Cc1nnc(SC(C)C(=O)Nc2nccs2)s1 (stereo not given),-5,0,-33*,3,1

# Bioassay records (PubChem BioAssay)
